Laboratory results reported in PubChem BioAssay AID1159602 (The Scripps Research Institute Molecular Screening Center, 2016).
The campaign covered roughly 22,000 compounds. About 220 (1%) were called active. Rule as the data show it: active = inhibition above about 35%; inactive = the rest. The full list was thinned out, with actives kept by preference.

Target: Mitogen-activated protein kinase kinase kinase 5 (Homo sapiens) (UniProt Q99683)
Assay: blockers of MAP3K5 kinase activity – biochemical, AlphaScreen, primary screen (AID 1159602);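 also: 0% = median of compound wells and 100% = no enzyme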
Conditions: AlphaScreen MKK6 phosphorylation by ASK1, luminescence; at 7.44 µM; active compounds read high

Mitogen-activated protein kinase kinase kinase 5 (Homo sapiens), sequence (Q99683 whole entry, looked up): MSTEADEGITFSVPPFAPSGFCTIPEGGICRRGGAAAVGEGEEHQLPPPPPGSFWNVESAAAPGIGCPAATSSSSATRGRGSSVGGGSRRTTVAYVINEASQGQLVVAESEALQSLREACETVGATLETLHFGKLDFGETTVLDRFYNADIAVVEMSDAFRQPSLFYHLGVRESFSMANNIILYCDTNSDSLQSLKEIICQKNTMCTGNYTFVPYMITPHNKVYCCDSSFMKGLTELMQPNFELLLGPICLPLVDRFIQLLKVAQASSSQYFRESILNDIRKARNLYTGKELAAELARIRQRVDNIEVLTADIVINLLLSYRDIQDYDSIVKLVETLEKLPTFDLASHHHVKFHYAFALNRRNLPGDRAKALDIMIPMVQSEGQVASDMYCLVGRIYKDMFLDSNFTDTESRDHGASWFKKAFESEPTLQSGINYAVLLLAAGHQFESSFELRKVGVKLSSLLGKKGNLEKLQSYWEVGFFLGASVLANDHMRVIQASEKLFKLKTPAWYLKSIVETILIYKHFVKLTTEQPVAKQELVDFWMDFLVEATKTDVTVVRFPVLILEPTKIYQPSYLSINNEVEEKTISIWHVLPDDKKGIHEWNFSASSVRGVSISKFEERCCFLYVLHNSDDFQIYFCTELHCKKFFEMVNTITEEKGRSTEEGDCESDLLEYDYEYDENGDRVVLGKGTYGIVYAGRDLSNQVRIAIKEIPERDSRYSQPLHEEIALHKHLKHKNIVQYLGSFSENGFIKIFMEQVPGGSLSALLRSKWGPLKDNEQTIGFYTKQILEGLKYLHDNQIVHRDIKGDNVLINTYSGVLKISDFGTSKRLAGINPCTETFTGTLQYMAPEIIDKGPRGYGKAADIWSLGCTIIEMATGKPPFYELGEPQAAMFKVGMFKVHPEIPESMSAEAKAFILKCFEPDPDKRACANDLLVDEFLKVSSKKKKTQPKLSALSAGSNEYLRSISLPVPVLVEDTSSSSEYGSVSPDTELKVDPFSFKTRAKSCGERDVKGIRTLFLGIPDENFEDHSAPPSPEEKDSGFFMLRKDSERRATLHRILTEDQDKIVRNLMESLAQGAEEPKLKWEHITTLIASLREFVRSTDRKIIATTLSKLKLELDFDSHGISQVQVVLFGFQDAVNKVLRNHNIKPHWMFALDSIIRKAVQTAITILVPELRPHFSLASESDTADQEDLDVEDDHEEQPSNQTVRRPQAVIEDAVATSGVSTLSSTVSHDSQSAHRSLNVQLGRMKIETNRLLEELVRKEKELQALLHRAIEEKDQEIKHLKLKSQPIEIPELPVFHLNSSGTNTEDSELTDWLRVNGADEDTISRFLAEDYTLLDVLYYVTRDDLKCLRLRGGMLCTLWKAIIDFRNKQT

inhibition, active:
Cc1ccccc1-c1cscc1Nc1cnn(-c2cccc(C(=O)Nc3ccc(N4CCOCC4)cc3)c2)c1 37.8%

inhibition, inactive:
CC(C)n1cnc2c(NC3CCN(Cc4ccccc4)CC3)nc(NC3CCN(Cc4ccccc4)CC3)nc21 8.61%
c1nc(Nc2ccc(N3CCOCC3)cc2)cc(N2CCOCC2)n1 3.52%
CCNc1nc(Nc2cc(OC)c(OC)c(OC)c2)c2ncn(-c3ccsc3)c2n1 8.63%
O=C(Cc1ccc(Br)cc1)N1CCCC(Nc2cccc3cnccc23)C1 (stereo not given) -21.7%
COc1ccc(CNc2nc(-c3cccc(OC(F)(F)F)c3)nc3c2ncn3C(C)C)cc1 -11.1%
FC(F)(F)c1cccc(CNc2nc(N3CCOCC3)nc3c2ncn3-c2ccsc2)c1 8.31%
O=C(NCCN1CCOCC1)c1cccc(-c2ccc(N3CCOCC3)nc2)c1 1.42%
CCCNc1nc(-c2cccc(C(C)=O)c2)ncc1C -6.63%
COc1nc(N)nc(-c2csc3ccccc23)n1 2.99%
COc1cc(Nc2nc(C)cc(N)n2)cc(OC)c1OC -5.08%
O=C(NC1CC1)c1ccc(-c2nc(NC3CC3)c3ncn(C4CCCCC4)c3n2)cc1 -4.59%
O=C(Nc1ccc(Oc2ccccc2)cc1)c1cncc(-c2ccc(C(=O)NC3CC3)cc2)c1 9.5%
COc1cc2nc(Nc3ncccn3)nc(Nc3cc(OC)c(OC)c(OC)c3)c2cc1OC 14.3%
Cc1cccc(CC(=O)Nc2cnn(-c3cccc(-c4nn[nH]n4)c3)c2)c1 1.78%
c1cc(-c2cncc(N3CCOCC3)c2)nc(Nc2ccc3c(c2)OCO3)n1 -4.36%
CCCNc1nc(N2CCCC(C(=O)N(CC)CC)C2)nc2c1ncn2Cc1ccc(C(F)(F)F)cc1 (stereo not given) 15.8%
CC(C)(C)OC(=O)N1CCC(CC(=O)Nc2ccnn2-c2cccc(C(=O)Nc3ccc(N4CCOCC4)cc3)c2)CC1 7.81%
O=C(NC1CCN(Cc2ccccc2)CC1)c1cc(N2CCCC2CO)nc2ccccc12 (stereo not given) -11.9%
O=C1CCCN1CCn1cnc2c(NCc3cccc(C(F)(F)F)c3)nc(N3CCN(Cc4ccc5c(c4)OCO5)CC3)nc21 15.8%
O=C1CCCN1CCCNc1nc(N2CCN(Cc3ccc4c(c3)OCO4)CC2)nc2c1ncn2-c1ccccc1 14.4%
Nc1nc(Nc2ccc(-n3ccnc3)cc2)cc(NC2CCN(Cc3ccccc3)CC2)n1 18.2%
COc1cc(Nc2nc(N3CCc4ccccc4C3)nc3c2ncn3-c2ccsc2)cc(OC)c1OC 6.46%
COc1cc(Nc2cc(C(=O)NCc3ccccc3)ccn2)cc(OC)c1OC 2.85%
O=C(NCCN1CCOCC1)c1ccc2nc(N3CCCC3CO)sc2c1 (stereo not given) 3.28%
NC(=O)c1cccc(N2CCCC2CO)n1 (stereo not given) 1.37%
COc1ccc(CCNc2nc(-c3ccccc3)nc3c2ncn3CCN2CCCC2=O)cc1 -23.4%
O=C(NCC(O)c1ccc(Br)cc1)c1cn(-c2cccc3c(=O)[nH]ccc23)nn1 (stereo not given) 13.4%
Cn1nccc1-c1cc(F)cc(-c2ccnc(Nc3ccc(-n4cnc(N5CCOCC5)n4)cc3)n2)c1 21.1%
CCNc1nc(C(=O)NCc2ccccc2)cs1 -2.48%
c1ccc(CNc2nc(Nc3cccnc3)nc3c2ncn3-c2ccccc2)cc1 8.4%
O=C(Nc1ccncc1)OC1CCN(C(=O)[C@H](O)COc2ccc(Br)cc2)CC1 -3.38%
O=C1CCCN1CCCNc1nccc(NC2CCN(Cc3ccccc3)CC2)n1 -6.87%
COc1ccc2c(c1)C[C@H](C(=O)Nc1ccc(-c3cn[nH]c3)cc1N(C)CCN(C)C)NC2 5.32%
Cc1cc(Nc2ccccc2)nc(NCc2cccnc2)n1 -4.25%
O=C(c1cccnc1)N1CCCC(Nc2ccc3[nH]ncc3c2)C1 (stereo not given) -32%
CC(=O)c1cccc(-c2ccc(C(=O)Nc3ccccc3)s2)c1 -3.18%
CCCNc1ncnc2c1nc(N1CCN(c3ccccn3)CC1)n2C(C)C -14.9%
COc1ccc(CCNc2cc(NCc3cccnc3)nc(N)n2)cc1 -6.16%
c1ccc(CN2CCC(Nc3nc(N4CCc5ccccc5C4)nc4c3ncn4-c3ccsc3)CC2)cc1 9.04%
COc1cc2nc(Nc3nccc4ccccc34)nc(Nc3ccccc3)c2cc1OC -29.2%
NC(=O)c1ccc(-c2ncc(C(=O)NCCOc3ccccc3)s2)cc1 -1.66%
Nc1nc(NCc2nc3ccccc3[nH]2)cc(N2CCN(Cc3ccc4c(c3)OCO4)CC2)n1 1.22%
c1cnc(Nc2nc(NCc3cccnc3)c3ncn(C4CCCCC4)c3n2)nc1 5.63%
Cc1ncn(-c2ccc(Nc3nccc(N4CCc5[nH]ncc5C4)n3)cc2)n1 -13.8%
